# Laboratory results taken from PubChem BioAssay.
# “And” between values parts separate entries of the source, which are not always exact repeats. Equal entries are not always repeated. The source made the active and inactive calls. The rule behind the calls is not given here.
# Key:
# [1] = enhancers of glutamate uptake in motor neurons, MN-1 cell line (AID 1612); details: MN-1 motor neuron cells, stronger effect = higher value;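 note: tested at 1 µM final; 0% = mean of DMSO vehicle wells on each plate; positive means more glutamate uptake than control and negative means less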
# [2] = reducers of polyQ inclusions in PC12 cells, cell-based, NGF-treated PC12, GFPQ80 (AID 1614); details: PC12 NGF-treated GFP-polyQ80 inclusion reduction;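 note: lower means fewer inclusions and 0 means no inclusions at all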
# [3] = suppressors of polyglutamine aggregation in yeast, 75Q-TubH (AID 1616); details: S. cerevisiae 75Q-TubH polyglutamine aggregation suppression; stronger effect = higher value
# [4] = hESC survival regulators, cell-based (AID 493140); details: human embryonic stem cell survival screen; stronger effect = higher value;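 note: cells exposed to compounds for four days before counting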
# [5] = circadian clock period modulators, cell-based, LOPAC library, luminescence reporter (AID 2774); details: circadian reporter cells, at 7 µM, actives lie on both sides;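 note: values are relative to mean of DMSO wells on each plate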
SMILES,glutamate uptake change [1],inclusion score [2],aggregation suppression score [3],survival [4],period change [5]
NC(=O)NC1NC(=O)NC1=O (centres undefined),-8.53%,2,0.815,26.8 (inactive),
Cn1c(=O)c2c(ncn2CCO)n(C)c1=O,2.77%,2,1.2,29.2 (inactive),
NC(N)=NS(=O)(=O)c1ccc(N)cc1,5.91%,2,1.54,11.5 (inactive),
CCn1cc(C(=O)O)c(=O)c2cc(F)c(N3CCNCC3)nc21,-7.7%,2,1.11,13.2 (inactive),
CCn1cc(C(=O)O)c(=O)c2cnc(N3CCNCC3)nc21,-1.23%,2,1.16,5.25 (inactive),
O=C(O)CCC(=O)c1ccc(-c2ccccc2)cc1,6.02%,2,-0.185,32.7 (inactive),
Nc1ccc(S(=O)(=O)Nc2ccnn2-c2ccccc2)cc1,16.6%,2,0.956,28 (inactive),0.065 h (inactive)
COCCc1ccc(OCC(O)CNC(C)C)cc1 (centres undefined),-0.51%,2,0.579,15.4 (inactive),0.045 h (inactive)
CC(=O)Nc1ccc(OCC(O)CNC(C)C)cc1 (centres undefined),-0.19%,2,1.1,20.5 (inactive),
CCCc1ncc(C[n+]2ccccc2C)c(N)n1,5.76%,1.5,0.986,8.58 (inactive),
NCC1CCC(C(=O)O)CC1 (centres undefined),10.5%,2,1.21,17.8 (inactive),
COc1ccc(CCN(C)CCCC(C#N)(c2ccc(OC)c(OC)c2)C(C)C)cc1OC (centres undefined),24.7%,2,1.45,22.4 (inactive),0.12 h (inactive)
Cc1ccccc1OCC(O)CO (centres undefined),18.9%,2,1.74,11.9 (inactive),
CN1C(C(=O)Nc2ccccn2)=C(O)c2sccc2S1(=O)=O,-15.9%,2,0.632,5.08 (inactive),
Cc1cccc(N(C)C(=S)Oc2ccc3ccccc3c2)c1,-6.25%,2,0.257,27.3 (inactive),
Cc1c(NC(C)C)c(=O)n(-c2ccccc2)n1C,28.4%,2,1.14,7.42 (inactive),

SMILES,glutamate uptake change [1],inclusion score [2],aggregation suppression score [3],survival [4],period change [5]
CC1=C(C(=O)O)N2C(=O)[C@@H](NC(=O)[C@H](N)c3ccc(O)cc3)[C@H]2SC1,-6.33%,2.5,1.47,5 (inactive),
Cc1ccnc(NS(=O)(=O)c2ccc(N)cc2)n1,-29.5%,2,1.19,6.5 (inactive),
CCN(CC)CCOC(=O)C(c1ccccc1)c1ccccc1,15.8%,2,0.888,11.2 (inactive),
Cc1cc(C)nc(NS(=O)(=O)c2ccc(N)cc2)n1,2.45%,2,1.21,3.75 (inactive),
Nc1cc(-c2ccncc2)c[nH]c1=O,12.5%,2,1.17,2.67 (inactive),
CCN(CC)CCNC(=O)c1cc(Br)c(N)cc1OC,-4.45%,2,1.35,5.42 (inactive),
C[n+]1ccccc1/C=N/O,-3.95%,2,1.54,5.75 (inactive),
CCCCN(CCCC)CCCOC(=O)c1ccc(N)cc1,-0.54%,2,1.28,2.17 (inactive),
C[N+](C)(C)CCCCCC[N+](C)(C)C,11.7%,2,1.28,12.8 (inactive),-0.005 hour (inactive) and -0.2 hour (inactive)
CC(=O)OCC1=C(C(=O)O)N2C(=O)[C@@H](NC(=O)Cc3cccs3)[C@H]2SC1,0.12%,2,1.47,7.08 (inactive),0.04 h (inactive)
CC(N)CCCC(C)(C)O (centres undefined),-4.36%,2,1.46,21.5 (inactive),
NCCCC[C@H](N[C@@H](CCc1ccccc1)C(=O)O)C(=O)N1CCC[C@H]1C(=O)O,1.96%,2,0.836,16.8 (inactive),
CCCCC1(COC(=O)CCC(=O)O)C(=O)N(c2ccccc2)N(c2ccccc2)C1=O,-2.57%,2,0.747,3.58 (inactive),
Nc1nc2c(c(=O)[nH]1)N(C=O)C(CNc1ccc(C(=O)N[C@@H](CCC(=O)O)C(=O)O)cc1)CN2 (some centres undefined),-0.12%,1.5,2.31,8.17 (inactive),
O=C1c2ccccc2C(=O)C1c1ccccc1,6.38%,2,0.588,8.58 (inactive),
CC(=O)OCC1=C(C(=O)O)N2C(=O)[C@@H](NC(=O)CSc3ccncc3)[C@H]2SC1,-2.14%,2,1.12,1.83 (inactive),0.035 h (inactive)
